NPC1 prom act – activators of NPC1 promoter | Huh7 NPC1 promoter luciferase reporter, 24 h | Potency, µM (top dose mostly 9.22 µM), actives largely listed as activators | 320,000 compounds, 2.4% hits | AID 485313; also: nearly all actives have a fitted effect of over 60% in size
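Luciferase expression driven by the NPC1 promoter was measured in stably transfected Huh7 cells after a 24 h compound incubation, using a luciferase reagent and a luminescence read.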
FLuc counter – counter-screen for miR-21 project: firefly luciferase inhibitors or activators. Potency, µM (highest dose often 57.5 µM), usual class: inhibitors. 360,000 compounds, 6.9% hits. P08659. purified FLuc, Km substrates, luminescence inhibition; also: nearly all actives have a fitted effect of over 55% in size
Target sequence (P08659 whole entry, looked up): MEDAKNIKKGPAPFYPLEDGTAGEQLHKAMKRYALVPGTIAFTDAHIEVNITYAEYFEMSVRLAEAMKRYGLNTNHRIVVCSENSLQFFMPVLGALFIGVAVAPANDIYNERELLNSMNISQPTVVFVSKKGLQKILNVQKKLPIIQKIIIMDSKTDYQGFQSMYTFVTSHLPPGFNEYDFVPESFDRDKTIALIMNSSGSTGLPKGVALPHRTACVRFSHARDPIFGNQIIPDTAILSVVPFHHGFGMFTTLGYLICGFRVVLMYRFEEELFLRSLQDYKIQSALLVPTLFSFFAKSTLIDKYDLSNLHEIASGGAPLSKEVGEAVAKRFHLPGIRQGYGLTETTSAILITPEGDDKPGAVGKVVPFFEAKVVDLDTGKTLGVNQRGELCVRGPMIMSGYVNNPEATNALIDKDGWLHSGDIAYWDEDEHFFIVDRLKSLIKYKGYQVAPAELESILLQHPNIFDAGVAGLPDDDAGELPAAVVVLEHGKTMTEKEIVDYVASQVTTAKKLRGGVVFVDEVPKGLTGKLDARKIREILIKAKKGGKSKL
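Purified P. pyralis luciferase, 10 nM final, with Km-level 10 uM D-luciferin and 10 uM ATP in 50 mM Tris acetate pH 7.5, 10 mM Mg acetate, 0.01% Tween-20, 0.05% BSA; 6-point qHTS titration about 60 µM downward; luminescence read.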
SMN2 splice up – SMN2 splice variant enhancement. Potency, µM (series often up to 46.1 µM), usual class: activators. 210,000 compounds, 2.8% hits. HEK293 SMN2-luciferase splicing reporter, luminescence, 30-36 h. AID 1458; also: nearly all actives have a fitted effect of over 55% in size
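qHTS luciferase splicing reporter: luminescence rises when SMN2 exon 7 is included in transfected HEK293 cells. Compound exposure lasted 30-36 h at 37C, with 4.5 mM final sodium butyrate as control, followed by a ONE-Glo read.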
ELG1 genotoxic – genotoxicity induction in ELG1-luciferase HEK293T cells. HEK293T ELG1-luciferase reporter, luminescence, 16 h. Potency, µM (doses to about 46 µM), hits mostly activators. 330,000 compounds, 1.3% hits; also: nearly all actives have a fitted effect of over 60% in size
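HEK293T cells expressing luciferase-tagged ELG1 were exposed to compound or DMSO vehicle for 16 hr at 37 °C and 5% CO2. Luciferase activity was then measured with ONE-Glo after 30 min at room temperature.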
Rab9 prom act – activators of Rab9 promoter; Huh7 Rab9 promoter-luciferase reporter, luminescence, 24 h; Potency, µM (titrated, usually from 9.22 µM), most hits filed as activators; 320,000 compounds, 2.8% hits; AID 485297; also: nearly all actives have a fitted effect of over 60% in size
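Luminescence from Amplite-detected luciferase (10 minutes, ambient) reports Rab9 promoter activation. Before that, stable Rab9-luciferase Huh7 cells (1500/well, reduced-serum OP-MEM I plus 10% FBS) were exposed to compound for 24 hours at 37C.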
Each line names hits and unclear results; the compound was inactive in the other large screens. Hits are enriched below; roughly 7.5% of the tested compounds scored in any of these assays. Calls follow the shape of the dose curve; as a rule, active = well fitted curve in the direction sought with a large enough effect; inconclusive = small, poorly fitted or top-dose-only effect, or another doubt; inactive = no such curve, though single readings can be large; an effect the other way counts as inactive or inconclusive.

O=C(CC1C(=O)NCCN1CC1CCCCC1)NCc1cc(F)ccc1F (configuration not stated)	none (no result: SMN2 splice up)
CCOc1ccccc1NC(=O)c1ccc(NC(=O)c2ccco2)cc1	none
CCOc1ccc(-c2nnc(SCC(=O)N3CCN(c4ccccc4)CC3)o2)cc1	none
C=CCSc1nnc(-c2cccnc2)o1	SMN2 splice up inconclusive, ELG1 genotoxic inconclusive
CCCCOC(=O)Nc1ccc(N(C)C)cc1	NPC1 prom act 4µM, FLuc counter 3µM, SMN2 splice up 11µM, ELG1 genotoxic 9.2µM, Rab9 prom act 2.8µM
Cc1ccc(S(=O)(=O)N2CCOC2CNC(=O)C(=O)NCC(C)C)cc1 (configuration not stated)	none (no result: SMN2 splice up)
N#C/C(=C\c1ccccc1)C(=O)NCCN1CCOCC1	none
COC(=O)c1ccccc1NC(=O)c1ccc2c(Cl)c3c(nc2c1)CCCC3	FLuc counter 12µM (no result: NPC1 prom act, ELG1 genotoxic, Rab9 prom act)
C/C(=N/Nc1ncc(Br)cn1)c1ccc(Br)cc1	none (no result: SMN2 splice up)
O=C(N/N=C/c1ccc2c(c1)OCO2)c1cccnc1	FLuc counter 26.9µM (no result: SMN2 splice up)
CCOC(=O)c1ccc(NC(=O)CN2C(=O)C(C)SC(C)C2=O)cc1 (configuration not stated)	FLuc counter inconclusive
COC(=O)Nc1ccc(S(=O)(=O)N2CCCCCC2)cc1	none
Clc1ccc(OCc2nc(-c3ccccn3)no2)c(Br)c1	NPC1 prom act 0.35µM, FLuc counter 0.21µM, SMN2 splice up 0.56µM, ELG1 genotoxic 0.82µM, Rab9 prom act 0.45µM
Cc1cccc(-c2cc3nc4c(c(NCc5ccco5)n3n2)CCCC4)c1	NPC1 prom act inconclusive, FLuc counter 10.7µM, Rab9 prom act 3.16µM
Cc1ccccc1Nc1nc(N)nc(COC(=O)CCS(=O)(=O)c2ccc(Cl)cc2)n1	none (no result: SMN2 splice up)
Cc1ccc(C(=O)Nc2ccccc2C(=O)NC(C(=O)O)C(C)C)cc1 (configuration not stated)	NPC1 prom act inconclusive, FLuc counter 11µM, SMN2 splice up 13µM, ELG1 genotoxic inconclusive, Rab9 prom act inconclusive
Nc1cc2nc[nH]c2cc1N	FLuc counter 15.1µM
O=C(CSc1nnc(-c2ccccc2F)o1)N1CCNC1=O	NPC1 prom act 2.51µM, FLuc counter 13.5µM, ELG1 genotoxic inconclusive, Rab9 prom act 3.16µM (no result: SMN2 splice up)
CCc1ccc(CNC(=O)c2cc3c(=O)oc4ccc(C)cc4c3s2)cc1	none (no result: NPC1 prom act, ELG1 genotoxic, Rab9 prom act)
O=C(CSc1nnc(SCc2cccc3ccccc23)s1)Nc1ccc(C(=O)O)cc1	FLuc counter 8.5µM
COC(=O)[C@@H]1OC(=O)[C@H]2O[C@@]23[C@@]1(C)CC[C@@H]1[C@@]2(C)C=CC(=O)OC(C)(C)[C@@H]2CC(=O)[C@]13C	none (no result: SMN2 splice up)
CC1CCCCC1NC(=S)Nc1ccc(SC(F)F)cc1 (configuration not stated)	FLuc counter 21.3µM, SMN2 splice up inconclusive
Brc1ccc(-c2cn3nc4c(nc3n2)CCCC4)cc1	NPC1 prom act 0.1µM, FLuc counter 0.269µM, SMN2 splice up 3.98µM, ELG1 genotoxic inconclusive, Rab9 prom act 0.282µM
C=CCn1c(C)cc(-c2csc(NC)n2)c1C	none
O=C(Nc1ccccn1)c1ccc2ccccc2c1O	NPC1 prom act 3.2µM, FLuc counter 21µM, Rab9 prom act 3.2µM (no result: SMN2 splice up)
Cc1ccc(N(Cc2ccccc2)C(=O)c2cc(S(=O)(=O)N3CCOCC3)ccc2F)cc1	FLuc counter 19µM (no result: SMN2 splice up)
O=C(Nc1nc2ccc(F)cc2s1)C1CCCO1 (configuration not stated)	NPC1 prom act 1.1µM, FLuc counter 6.7µM, SMN2 splice up 16µM, ELG1 genotoxic inconclusive, Rab9 prom act 2.2µM
Cc1cc(NC(=O)COc2cccc(C)c2C)no1	FLuc counter inconclusive, ELG1 genotoxic inconclusive
COc1ccc(Nc2nc3ccccc3n3cnnc23)cc1	SMN2 splice up inconclusive
Brc1ccc2c(c1)C(C1=NCCN1)c1ccccc1CS2 (configuration not stated)	none
COc1ccc(C(=O)Nc2cnccn2)cc1[N+](=O)[O-]	none (no result: SMN2 splice up)
c1ccc(NC2=Nc3ccccc3CS2)cc1	NPC1 prom act 1.78µM, FLuc counter 2.69µM, SMN2 splice up 11.2µM, ELG1 genotoxic inconclusive, Rab9 prom act 3.16µM
Cc1ccc(Nc2nc(COC(=O)COc3ccc(C=O)cc3)cs2)cc1	NPC1 prom act inconclusive, FLuc counter 2.7µM, SMN2 splice up 35µM, ELG1 genotoxic inconclusive, Rab9 prom act inconclusive
COc1ccc(C2/C=C\CN(C(=O)CC(C)C)CC(=O)N2Cc2ccc(F)cc2)cc1 (configuration not stated)	none (no result: SMN2 splice up)

Assay outcomes as filed in PubChem.
